According to PubChem BioAssay (Tox21):
Results filed as inconclusive are left out. The source made the active and inactive calls. Unless noted, calls come from the whole dose curve.

What was measured:
[1] = Nuclear factor erythroid 2-related factor 2/antioxidant responsive element (Nrf2/ARE) small molecule agonists: qHTS cell viability counter screen in human keratinocytes (AID 1919968; active = well fitted curve in the direction sought with a large enough effect in the repeat runs; an effect the other way counts as inactive or inconclusive; note: nearly all actives have a fitted effect of over 55% in size)
Summary of the method: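 KeratinoSens cells (HaCaT keratinocytes stably carrying an ARE-luciferase reporter) were seeded at 1,500 cells/well and rested 5 h at 37 C/5% CO2. They were then exposed to compounds in DMSO for 23 h. Viability was read by CellTiter-Fluor fluorescence after 1 h.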

[2] = Nuclear factor erythroid 2-related factor 2/antioxidant responsive element (Nrf2/ARE) small molecule agonists: luciferase reporter gene qHTS assay in human keratinocytes (AID 1919969); note: nearly all actives have a fitted effect of over 35% in size
[3] = target: Gonadotropin-releasing hormone receptor (Homo sapiens) (UniProt P30968); test: Human gonadotropin-releasing hormone receptor (GnRHR) small molecule agonists, calcium flux assay in GnRHR-HEK293 cells (AID 1920063); note: nearly all actives have a fitted effect of over 35% in size; note: potency is the fitted concentration of half-maximal effect
Gonadotropin-releasing hormone receptor (Homo sapiens), sequence (P30968 whole entry, looked up): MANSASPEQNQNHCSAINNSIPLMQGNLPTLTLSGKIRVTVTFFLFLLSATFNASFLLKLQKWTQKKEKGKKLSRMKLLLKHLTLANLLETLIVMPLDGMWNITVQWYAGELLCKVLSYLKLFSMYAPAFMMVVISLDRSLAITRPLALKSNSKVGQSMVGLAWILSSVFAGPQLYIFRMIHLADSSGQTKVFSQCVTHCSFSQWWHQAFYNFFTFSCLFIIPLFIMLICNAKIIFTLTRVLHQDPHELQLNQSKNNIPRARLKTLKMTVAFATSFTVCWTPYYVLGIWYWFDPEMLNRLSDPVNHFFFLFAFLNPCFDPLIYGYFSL
Summary of the method: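 HEK293 cells stably expressing human GnRHR were plated 18 h at 37 °C, loaded with calcium dye 1 h at 37 °C, then given compound in agonist mode; fluorescence (Ex/Em 480/540) read kinetically for 3 min at 1 s intervals.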

[4] = target: KiSS-1 receptor (Homo sapiens) (UniProt Q969F8); test: Human kisspeptin (KISS1R) small molecule agonists, calcium flux assay in KISS1R-HEK293 cells (AID 1920064; active = well fitted curve in the direction sought with a large enough effect in the repeat runs; an effect the other way counts as inactive or inconclusive)
KiSS-1 receptor (Homo sapiens), sequence (Q969F8 whole entry, looked up): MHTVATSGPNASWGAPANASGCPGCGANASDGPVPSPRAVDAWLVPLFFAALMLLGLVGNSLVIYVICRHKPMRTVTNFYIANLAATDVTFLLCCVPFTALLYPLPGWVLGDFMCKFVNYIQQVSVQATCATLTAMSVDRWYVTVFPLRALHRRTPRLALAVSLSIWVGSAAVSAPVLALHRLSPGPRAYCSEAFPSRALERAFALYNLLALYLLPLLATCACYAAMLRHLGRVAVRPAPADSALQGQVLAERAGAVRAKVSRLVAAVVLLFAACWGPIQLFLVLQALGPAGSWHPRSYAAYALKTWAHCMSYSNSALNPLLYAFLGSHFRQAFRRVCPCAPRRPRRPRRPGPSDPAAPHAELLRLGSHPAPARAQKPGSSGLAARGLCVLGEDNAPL
Summary of the method: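 HEK293 cells stably expressing human KISS1R were plated 18 h at 37 °C, loaded with calcium dye for 1 h at 37 °C, then given compound by pin tool. Fluorescence (Ex/Em 480/540) was read kinetically for 3 min.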

[5] = G protein-coupled receptor (GPCR) small molecule agonists, calcium flux assay: HEK293 wild type cell line counter screen (AID 1920065)
Summary of the method: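 Cells were plated and cultured 18 h at 37 C/5% CO2, then loaded with calcium dye for 1 h at 37 C. Compounds in DMSO were pin-transferred in agonist mode, and fluorescence (Ex/Em 480/540) was read kinetically for 3 min at 1 s intervals.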

[6] = p53 small molecule agonists, cell-based qHTS assay with human liver microsomes (AID 1963577);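 note: p53 response element beta-lactamase reporter cells with liver microsomes plus NADPH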
Summary of the method: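 Metabolically competent format: test substances, human liver microsomes and NADPH (both 0.5 mg/mL final) incubated with p53RE-bla cells 16 h at 37 C. Beta-lactamase reporter signal then quantified by fluorescence.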

[7] = p53 small molecule agonists, cell-based qHTS assay with rat liver microsomes (AID 1963578)
Summary of the method: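 Each plate received p53RE-bla cells, then compound, then rat liver microsomes and NADPH (both 0.5 mg/mL final). Plates were held 16 h at 37 C, and beta-lactamase activity was detected with LiveBLAzer over 2 h.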

[8] = p53 small molecule agonists, cell-based qHTS assay with human liver microsomes: qHTS cell viability counter screen (AID 1963579); note: nearly all actives have a fitted effect of over 45% in size
Summary of the method: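 Tox21 library compounds, delivered from DMSO stocks, were tested on p53RE-bla cells together with 0.5 mg/mL human liver microsomes and 0.5 mg/mL NADPH (final) over 16 h at 37 C; CellTiter-Glo luminescence served as the cytotoxicity measure.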

[9] = p53 small molecule agonists, cell-based qHTS assay with rat liver microsomes: qHTS cell viability counter screen (AID 1963580); note: nearly all actives have a fitted effect of over 45% in size
Summary of the method: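 p53RE-bla HCT-116 cells (4,000/well) rested 5 h at 37 C, then given Tox21 compounds in DMSO with rat liver microsomes (0.5 mg/mL final) plus NADPH (0.5 mg/mL final) for 16 h at 37 C. Viability read by CellTiter-Glo luminescence after 30 min at room temperature.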

[10] = p53 small molecule agonists, cell-based qHTS assay: qHTS cell viability counter screen (AID 1963581); note: nearly all actives have a fitted effect of over 45% in size
Summary of the method: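 p53RE-bla HCT-116 cells were exposed to compounds for 16 h at 37 C; after the beta-lactamase FRET read in the same wells, CellTiter-Glo was added and luminescence (intracellular ATP) read after 30 min at room temperature.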

[11] = target: 5-hydroxytryptamine receptor 2A (Homo sapiens) (UniProt P28223); test: 5-hydroxytryptamine receptor 2A (HTR2A) small molecule antagonists, cell-based qHTS assay (AID 1963586); note: nearly all actives have a fitted effect of over 45% in size
5-hydroxytryptamine receptor 2A (Homo sapiens), sequence (P28223 whole entry, looked up): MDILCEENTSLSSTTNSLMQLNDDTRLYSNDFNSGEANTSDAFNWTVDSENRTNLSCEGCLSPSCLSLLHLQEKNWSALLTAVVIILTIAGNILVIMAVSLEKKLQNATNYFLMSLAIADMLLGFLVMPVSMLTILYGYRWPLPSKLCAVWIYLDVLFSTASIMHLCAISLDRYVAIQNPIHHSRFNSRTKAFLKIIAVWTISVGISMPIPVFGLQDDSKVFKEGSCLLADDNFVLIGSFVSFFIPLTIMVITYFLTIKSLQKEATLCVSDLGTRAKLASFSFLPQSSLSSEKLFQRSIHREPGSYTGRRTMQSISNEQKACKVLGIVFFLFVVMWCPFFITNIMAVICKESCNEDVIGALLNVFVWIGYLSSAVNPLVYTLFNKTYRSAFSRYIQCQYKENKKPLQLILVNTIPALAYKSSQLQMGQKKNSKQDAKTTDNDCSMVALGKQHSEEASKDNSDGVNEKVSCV
Summary of the method: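 Antagonist-mode intracellular calcium assay: DOI (4 nM) added after 5 min compound pre-incubation at room temperature to dye-loaded HTR2A-CHO cells. Fluorescence followed for 3 min, sampled every second.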

[12] = target: 5-hydroxytryptamine receptor 2A (Homo sapiens) (UniProt P28223); test: 5-hydroxytryptamine receptor 2A (HTR2A) small molecule agonists, cell-based qHTS assay (AID 1963587); note: nearly all actives have a fitted effect of over 30% in size
Summary of the method: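 HTR2A-CHO cells, plated 18 h at 37 C/5% CO2, dye-loaded 1 h at 37 C; compounds in DMSO added by pin tool (agonist mode). Intracellular calcium flux read as kinetic fluorescence on FDSS over 2 min at 1 s intervals.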

[13] = target: Muscarinic acetylcholine receptor M1 (Homo sapiens) (UniProt P11229); test: Cholinergic receptor muscarinic 1 (CHRM1) small molecule antagonists, cell-based qHTS assay (AID 1963588); note: nearly all actives have a fitted effect of over 40% in size
Muscarinic acetylcholine receptor M1 (Homo sapiens), sequence (P11229 whole entry, looked up): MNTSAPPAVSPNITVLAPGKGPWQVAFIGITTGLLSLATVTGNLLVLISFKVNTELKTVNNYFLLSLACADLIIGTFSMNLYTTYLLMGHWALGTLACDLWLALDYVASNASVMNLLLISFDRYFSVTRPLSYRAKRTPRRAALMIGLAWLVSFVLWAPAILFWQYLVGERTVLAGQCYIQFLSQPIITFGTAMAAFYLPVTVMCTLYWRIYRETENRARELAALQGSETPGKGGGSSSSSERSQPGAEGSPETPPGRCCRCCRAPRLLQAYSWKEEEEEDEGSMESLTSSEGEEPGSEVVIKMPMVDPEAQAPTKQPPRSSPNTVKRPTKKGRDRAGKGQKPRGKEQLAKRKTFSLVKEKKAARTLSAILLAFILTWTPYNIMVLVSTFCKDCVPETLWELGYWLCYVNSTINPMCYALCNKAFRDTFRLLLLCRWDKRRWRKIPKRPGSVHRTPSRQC
Summary of the method: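 CHRM1-CHO calcium-flux assay, antagonist mode. Cells were seeded 18 h, dye-loaded 1 h at 37 C and given compound for 5 min at RT, then acetylcholine was added at 50nM. FDSS fluorescence was read 3 min; 15 concentrations, three runs.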

[14] = target: Muscarinic acetylcholine receptor M1 (Homo sapiens) (UniProt P11229); test: Cholinergic receptor muscarinic 1 (CHRM1) small molecule agonists, cell-based qHTS assay (AID 1963589); note: nearly all actives have a fitted effect of over 35% in size
Summary of the method: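 CHO cells stably expressing human CHRM1, seeded 18 h at 37 C/5% CO2, dye-loaded 1 h at 37 C, then given compound in agonist mode; intracellular calcium fluorescence read kinetically at 1 s intervals. Fifteen concentrations, three independent runs.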

[15] = cAMP Responsive Elements (CRE) small molecule agonists, cell-based qHTS assay (AID 1963590)
Summary of the method: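 CRE-bla HEK 293T cells in DMEM with 10% dialyzed FBS, NEAA, pyruvate and 25 mM HEPES were plated 18 h at 37 C/5% CO2, then exposed to compounds in DMSO for 3 h before LiveBLAzer B/G FRET substrate addition.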

[16] = cAMP Responsive Elements (CRE) small molecule antagonists, cell-based qHTS assay (AID 1963591; active = well fitted inhibition curve with a large enough effect in the signal ratio in the repeat runs, not every such curve was filed as active; the % refers to the signal ratio)
Summary of the method: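 CRE-bla HEK293T cells were plated 18 h at 37 °C/5% CO2, pinned with compound in DMSO, then stimulated with NKH477 at 0.25 uM final for 3 h. LiveBLAzer B/G FRET substrate was added and plates incubated 2 h at room temperature.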

[17] = target: Beta-2 adrenergic receptor (Homo sapiens) (UniProt P07550); test: Adrenergic beta2 receptor (ADRB2) small molecule antagonists, cell-based qHTS assay (AID 1963592); note: series mostly up to about 92 µM; nearly all actives have a fitted effect of over 50% in size
Beta-2 adrenergic receptor (Homo sapiens), sequence (P07550 whole entry, looked up): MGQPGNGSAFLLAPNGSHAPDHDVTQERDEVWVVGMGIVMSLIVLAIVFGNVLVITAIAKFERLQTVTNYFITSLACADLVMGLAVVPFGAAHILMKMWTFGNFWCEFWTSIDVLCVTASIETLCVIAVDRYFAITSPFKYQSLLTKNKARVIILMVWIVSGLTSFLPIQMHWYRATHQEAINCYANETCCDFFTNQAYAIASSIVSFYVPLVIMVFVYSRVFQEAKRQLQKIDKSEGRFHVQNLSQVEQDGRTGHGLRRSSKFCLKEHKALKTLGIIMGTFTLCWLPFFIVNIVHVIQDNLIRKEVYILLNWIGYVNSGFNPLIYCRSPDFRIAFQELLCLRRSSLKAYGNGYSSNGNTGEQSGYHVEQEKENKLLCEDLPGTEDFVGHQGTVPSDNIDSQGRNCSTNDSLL
Summary of the method: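 Cells (CHO, stable ADRB2 overexpression) incubated 18-20hr at 37C; compounds added from DMSO; agonist mix (1nM isoproterenol, 100uM IBMX, 25uM Ro-20-1724) added; 0.5hr RT; d2-cAMP and anti-cAMP-cryptate added; 1hr RT; 665/615 nm read.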

[18] = target: Beta-2 adrenergic receptor (Homo sapiens) (UniProt P07550); test: Adrenergic beta2 receptor (ADRB2) small molecule agonists, cell-based qHTS assay (AID 1963593);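 note: CHO cells stably overexpressing human ADRB2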
Summary of the method: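 CHO cells stably over-expressing ADRB2 were plated overnight at 37C, then dosed with compounds plus a stimulation mix containing 100uM IBMX and 25uM Ro-20-1724 for 0.5hr at room temperature. cAMP was measured by HTRF competition, 1hr.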

[19] = target: D(2) dopamine receptor (Homo sapiens) (UniProt P14416); test: Dopamine D2 receptor (DRD2) small molecule agonists, cell-based qHTS assay (AID 1963594); note: nearly all actives have a fitted effect of over 35% in size
D(2) dopamine receptor (Homo sapiens), sequence (P14416 whole entry, looked up): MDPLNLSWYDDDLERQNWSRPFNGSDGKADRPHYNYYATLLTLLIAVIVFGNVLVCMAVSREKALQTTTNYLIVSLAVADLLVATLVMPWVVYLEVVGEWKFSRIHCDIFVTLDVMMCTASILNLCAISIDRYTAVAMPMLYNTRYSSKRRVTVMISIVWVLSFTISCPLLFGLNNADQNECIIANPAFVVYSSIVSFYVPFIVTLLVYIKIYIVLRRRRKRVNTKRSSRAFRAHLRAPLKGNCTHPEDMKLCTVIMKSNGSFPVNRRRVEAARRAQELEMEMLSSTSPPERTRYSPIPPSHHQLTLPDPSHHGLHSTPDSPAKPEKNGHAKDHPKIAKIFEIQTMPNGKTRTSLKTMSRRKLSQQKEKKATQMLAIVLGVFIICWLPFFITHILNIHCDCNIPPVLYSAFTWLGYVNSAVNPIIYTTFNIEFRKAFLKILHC
Summary of the method: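 HEK293 cells stably expressing DRD2 were cultured 24 h at 37 C, then given Ro20-1724 (0.1 mM final) and compounds for 10 min at room temperature. NKH477 (200nM) was then added for 30 min. cAMP was read by HTRF.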

[20] = target: D(2) dopamine receptor (Homo sapiens) (UniProt P14416); test: Dopamine D2 receptor (DRD2) small molecule antagonists, cell-based qHTS assay (AID 1963595; active = well fitted inhibition curve with a large enough effect in the signal ratio in the repeat runs, with a control signal flat; the % refers to the signal ratio; note: potency is the fitted concentration of half-maximal effect)
Summary of the method: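 Readout: HTRF cAMP, cAMP-d2 competing with cellular cAMP for anti-cAMP cryptate, read after 1 h. Cells: DRD2-HEK293. Conditions: 0.1 mM Ro20-1724, 12 nM quinpirole, 200 nM NKH477, 30 min RT.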
% is set by controls: 0 for no effect and ±100 for the full control effect.

OCC(O)[C@@H](O)[C@H](O)[C@H](O)CO[C@H]1O[C@H](CO)[C@@H](O)[C@H](O)[C@H]1O (stereo partly drawn)
inactive: Potency [1] | Potency [2] | Potency [3] | outcome [4] | outcome [5] | Potency [6] | Potency [7] | Potency [8] | Potency [9] | Potency [10] | Potency [11] | Potency [12] | Potency [13] | Potency [14] | Potency [15] | Potency [16] | Potency [17] | Potency [18] | Potency [19] | Potency [20]

CCCCCCCCCCCCCCCCCCOCCO
inactive: activity change, negative = cytotoxicity [1] 1.01% [at 19 µM] | activity, positive = activation [2] -0.745% [at 19 µM] | activity change [3] 0.36% [at 11.8 µM, hits give high values] | activation [4] 1.36% [at 15.8 µM] | activation [5] 0.568% [at 11.8 µM] | activation [6] 4.4% [at 13.5 µM] | activation [7] 0.0249% [at 13.6 µM] | activity change, negative = cytotoxicity [8] -1.11% [at 13.5 µM] | activity change, negative = cytotoxicity [9] 2.48% [at 13.5 µM] | activity change, negative = cytotoxicity [10] 16.5% [at 13.5 µM] | activity, negative = inhibition [11] -22.3% [at 12.7 µM] | activation [12] -2.03% [at 15.9 µM] | activity, negative = inhibition [13] -0.0015% [at 12.6 µM] | activation [14] -0.156% [at 15.8 µM] | activation [15] 3.72% [at 19 µM] | activity change, negative = inhibition [16] 0.259% [at 18.9 µM] | activity change, negative = inhibition [17] -12.3% [at 19 µM] | activation [19] -2.91% [at 19 µM] | activity change, negative = inhibition [20] -0.251% [at 18.9 µM]

CC(C)(C)NCC(O)c1cc(O)cc(O)c1 (stereo not drawn)
active: Potency [3] 0.268 µM | Potency [20] 10.6 µM
inactive: Potency [1] | Potency [2] | outcome [4] | outcome [5] | Potency [6] | Potency [7] | Potency [8] | Potency [9] | Potency [10] | Potency [16] | Potency [19]

C/C(=C\C(C)CC(C)CC(C)C)C1CC(=O)OC1=O (stereo not drawn)
inactive: Potency [1] | Potency [2] | Potency [3] | outcome [4] | outcome [5] | Potency [6] | Potency [7] | Potency [8] | Potency [9] | Potency [10] | Potency [11] | Potency [12] | Potency [13] | Potency [14] | Potency [15] | Potency [17] | Potency [19] | Potency [20]

CCCCCCCCCCCCCCCCCC(=O)OCCCCCCCCCCCCCC(C)C
inactive: Potency [1] | Potency [2] | Potency [3] | outcome [4] | outcome [5] | Potency [6] | Potency [7] | Potency [8] | Potency [9] | Potency [10] | Potency [11] | Potency [12] | Potency [13] | Potency [14] | Potency [15] | Potency [16] | Potency [17] | Potency [19] | Potency [20]

C[Si](C)(CCCN)O[Si](C)(C)CCCN
inactive: Potency [1] | Potency [2] | Potency [3] | outcome [4] | outcome [5] | Potency [6] | Potency [7] | Potency [8] | Potency [9] | Potency [10] | Potency [11] | Potency [12] | Potency [13] | Potency [14] | Potency [15] | Potency [16] | Potency [17] | Potency [18] | Potency [19] | Potency [20]

CN1CCC(=C2c3ccccc3CC(=O)c3sccc32)CC1
inactive: Potency [1] | Potency [2] | Potency [3] | outcome [4] | outcome [5] | Potency [6] | Potency [7] | Potency [8] | Potency [9] | Potency [10] | Potency [16] | Potency [17] | Potency [19] | Potency [20]
